Screening data from PubChem.
This is a sample that favours compounds with a hit; in the whole collection about 2.5% have one here.
ATG4B inh: ATG4B (human) cysteine protease inhibition; ATG4B cleavage of LC3-PLA2, NBD-HPC fluorescence, 1 h; inhibition, % at 8.33 µM; hit rate 0.51% among 340,000; AID 504462; in the data active means inhibition above about 40%
Target sequence (Q9Y4P1 whole entry, looked up): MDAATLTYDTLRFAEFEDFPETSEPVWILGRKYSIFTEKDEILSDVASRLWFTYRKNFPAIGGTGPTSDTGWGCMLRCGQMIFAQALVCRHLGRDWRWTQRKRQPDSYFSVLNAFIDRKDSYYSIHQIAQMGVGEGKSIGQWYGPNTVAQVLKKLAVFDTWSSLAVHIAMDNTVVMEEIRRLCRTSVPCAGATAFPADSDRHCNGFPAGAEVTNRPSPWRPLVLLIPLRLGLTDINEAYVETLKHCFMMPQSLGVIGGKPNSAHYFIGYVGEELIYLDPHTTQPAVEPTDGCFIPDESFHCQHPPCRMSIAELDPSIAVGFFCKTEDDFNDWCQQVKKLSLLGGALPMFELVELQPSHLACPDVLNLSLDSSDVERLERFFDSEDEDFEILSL
SUMO Mot1 rescue: blocks SUMOylation pathway, rescuing yeast Mot1-301 growth; S. cerevisiae Mot1-301 growth rescue, ATP luminescence, 38.5C; percent above DMSO median, 100 means doubled; growth rescue, % at 18.8 µM; hit rate 1% among 320,000;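 active means every valid replicate shows activation above 250% relative to neutral control wells; inactive means the rest, any valid replicate at or below 250%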
V-ATPase pH: alters yeast V-ATPase proton transport. S. cerevisiae, pHLuorin cytosolic pH fluorescence. response, % at 10 µM. hit rate 0.37% among 350,000; in the data active means response mostly above about 7.3%, no sharp cut-off; inactive means mostly below about 5.4%; further: actives read high
Efflux pump inh: blocks antifungal efflux pumps in multiplex yeast assay | AID 485275 | inhibition, % at 10 µM | hit rate 0.44% among 330,000 | S. cerevisiae Candida pump triplex, Nile Red efflux;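 active means plate passing quality check with inhibition over a set limit, or well fluorescence over plate mean plus 4 SD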;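 further: Nile Red retained in pooled yeast measured as flow cytometry median fluorescence; higher means more Nile Red kept so more efflux inhibition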
AI-2 QS modul: modulators of Vibrio harveyi AI-2 quorum sensing system. Vibrio harveyi JMH597 AI-2 luminescence/OD600 ratio, 9 h; active compounds read low; strain lacks LuxN and CqsS sensors; 0 = neutral-control median. activity change, % at 7.5 µM. hit rate 0.4% among 300,000. AID 2094; in the data active means activity change below about -75%, passing the limit was not always enough;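 further: luminescence divided by OD600 gain over 9 h not by final OD600 alone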
Hits are given with their value; 0 = inactive; ? = inconclusive; - = no result shown.

SMILES	ATG4B inh	SUMO Mot1 rescue	V-ATPase pH	Efflux pump inh	AI-2 QS modul
COc1ccc(C2CC(c3ccccc3)=NN2C(=S)Nc2ccccc2)cc1 (stereo not given)	0	-	0	0	0
COc1ccccc1NC(=O)c1nn(-c2ccc(F)c(F)c2)ccc1=O	0	0	0	0	0
CCC(=O)N1N=C(c2ccc(C)cc2)CC1c1ccco1 (stereo not given)	0	0	0	0	0
Cn1nnnc1Sc1ncnc2scc(Br)c12	0	342	0	0	-
CCC(=O)NC(c1ccc(C)cc1)c1ccc2cccnc2c1O (stereo not given)	0	0	0	0	0
O=C(c1ccc([N+](=O)[O-])cc1)N(Cc1ccccc1)c1ccccn1	0	0	0	0	0
S=c1nc[nH]c2nc[nH]c12	0	0	0	0	-154
O=C(C1CC(c2ccc(F)cc2)=NO1)N1CCN(Cc2ccccc2)CC1 (stereo not given)	0	318	0	0	0
O=[N+]([O-])c1ccc(O)c(Nc2c([N+](=O)[O-])ccc3nonc23)c1	0	0	0	0	0
Cc1ccc(OCC(=O)Nc2sc3c(c2C#N)CC(C)(C)NC3(C)C)cc1	0	0	13	0	0
COc1cc(C2NC(=O)NC(C)=C2C(=O)OC(C)C)ccc1OC(=O)c1ccco1 (stereo not given)	0	0	0	0	0
CCOC(=O)c1oc2ccccc2c1COC(=O)CNC(=O)c1ccccc1F	-	-	0	-	-
NC(=O)C1CCN(c2nc(-c3ccccc3Br)cs2)CC1	0	0	-	0	-
COc1ccc(CCNC(=O)NC23CC4CC(CC(C4)C2)C3)cc1	0	0	0	0	0
CN(C)CCNc1nc(S(=O)(=O)c2ccccc2)c(Cl)s1	0	355	0	0	0
CC1=CC(=O)c2c(O)ccc(O)c2C1=O	-	0	-	1.0	-
CS(=O)(=O)c1nc(-c2cccs2)cc(C(F)(F)F)n1	-	0	-	0	-89
Cc1ccc(NC(=S)NC(=O)C2CC2)cc1Cl	0	0	0	0	0
COc1ccc(C)cc1NC(=O)c1nnn(Cc2cc(C)ccc2C)c1N	0	0	0	0	0
C=CCn1c(-c2cccc(Cl)c2)n[nH]c1=S	0	0	0	0	0
CCNS(=O)(=O)c1ccc(OC)c(C(=O)NC2CCCCC2)c1	0	323	0	0	0
CC(C)(C)c1ccc(C(=O)c2cn[nH]c2-c2ccccc2O)cc1	0	0	0	0	-92
CCOc1ccc(C(=O)NC2CCN(C(=O)Nc3ccc(F)cc3)CC2)cc1	0	0	0	0	0
O=[N+]([O-])c1ccccc1SN(Cc1ccccc1)c1ccccn1	0	376	0	0	0
COc1cc(C2C(C#N)=C(C)NC3=C2C(=O)CC(C)(C)C3)cc(OC)c1O (stereo not given)	0	348	0	0	0
SMILES	ATG4B inh	SUMO Mot1 rescue	V-ATPase pH	Efflux pump inh	AI-2 QS modul
CCOC(=O)CC(NC(=O)c1cccc2c1C(=O)N(Cc1cccnc1)C2)c1ccc(OCC)c(OC)c1 (stereo not given)	0	0	0	0	0
CCOC(=O)c1[nH]c2ccc(OC)cc2c1NS(=O)(=O)c1ccc(Cl)s1	0	0	0	0	-84
O=C(Nc1ccc2c(c1)OCCO2)C1CCCN1C(=O)Nc1ccc(F)cc1 (stereo not given)	0	0	0	0	0
COc1ccc(-c2nc(C#N)c(NCCCN(C)C)o2)cc1OC	0	306	0	0	0
CC1(C)CC2(CC(c3ccccc3F)c3cc(Cl)c(O)cc3O2)NC(=S)N1 (stereo not given)	0	0	0	0	0
O=C(CCc1nnc2ccc(NCc3ccco3)nn12)Nc1cccc(F)c1	0	0	0	0	0
O=C(c1ccc(Br)cc1)c1cn[nH]c1-c1ccccc1O	0	0	0	0	-81
CCC(OCC(O)CN1CCCCC1)c1ccccc1 (stereo not given)	0	0	0	0	0
CCCc1ccc(/C=C2\C(=O)c3ccccc3C(O)=C2C(=O)OCC)cc1	-	0	-	1.9	0
CC(C)CC1NC(=O)N(Cc2nc3ccccc3s2)C1=O (stereo not given)	0	0	0	0	0
CC(c1nnnn1C1CCCCC1)N(Cc1ccccc1)Cc1cccnc1 (stereo not given)	0	278	0	0	0
O=c1cc(-c2cccc(Br)c2)nc(-c2ccccc2F)o1	45.8	0	0	0	0
Cc1ccc(C(=O)O/N=C(\N)Cc2cccs2)c(Cl)c1	0	0	0	0	-89
CN1Cc2sc(NC(=S)NC(=O)c3ccccc3)c(C#N)c2CC1(C)C	0	0	29	0	0
COC(=O)c1cccc(N(C(=O)c2cnccn2)C(C(=O)NCc2ccccc2)c2ccco2)c1 (stereo not given)	0	322	0	0	0
Nn1c(SC/C=C/c2ccccc2)nnc1-c1ccco1	0	0	18	0	0
Cc1cccc(NS(=O)(=O)c2cccc(C(=O)NCC3(N4CCCCC4)CCCCC3)c2)c1	0	0	0	0	0
Oc1c(C(c2ccccn2)N2CCCCC2)cc(Cl)c2cccnc12 (stereo not given)	0	0	0	0	?
C=CCn1c(N)cc(=O)nc1SCC(=O)Nc1ccccc1	0	0	0	0	0
CC(CNS(=O)(=O)c1ccccc1)Sc1ncccn1 (stereo not given)	0	346.1	0	0	0
O=C(O)c1cc(NN=Nc2ccc(Br)cc2)cc([N+](=O)[O-])c1	0	322	0	0	0
Cn1c2c(c(=O)n(C)c1=O)[C@@]1(C(=O)Nc3ccccc31)C(C#N)=C(N)O2	0	0	0	0	-92
CC(C)(C)c1cc(CCC(=O)NCC2CCCO2)cc(C(C)(C)C)c1O (stereo not given)	0	298	0	0	0
O=C(N/N=C/C1=C(N2CCOCC2)C(=C\c2ccccc2)/CC1)Nc1ccccc1	0	0	0	0	0
CCCCc1cc(=O)oc2c3c(cc(OCC(=O)N4CCC[C@H]4C(=O)O)c12)OC(C)(C)CC3	0	721	0	0	0
SMILES	ATG4B inh	SUMO Mot1 rescue	V-ATPase pH	Efflux pump inh	AI-2 QS modul
CCCCOc1[nH]c2nc(-c3ccco3)n(Cc3ccco3)c(=N)c2c1C#N	0	0	0	0	0
CCNc1nc(NCC)nc(N(n2cnnc2)S(=O)(=O)c2ccc(C)cc2)n1	0	310	0	0	0
Clc1ccccc1-c1ccc2ncnc(NCc3ccc4c(c3)OCO4)c2c1	0	629	0	0	-
CC12CCC3c4ccccc4CCC3(CO1)C2 (stereo not given)	-	-	0	-	-
C[C@H]1CN([C@@H](C)CO)C(=O)c2cc(Br)cnc2O[C@@H]1CN(C)C(=O)c1ccncc1	-	-	0	-	-
O=C1CSC(=S)N1/N=C/c1cc(Br)c(O)c(Br)c1	61	0	0	7.5	0
COC(=O)c1cc(C(=O)c2ccc(C(C)(C)C)cc2)c[nH]1	0	0	0	0	-85
CCCCCNC(=O)c1ccc2c(=O)n(CC3CCCO3)c(=S)[nH]c2c1 (stereo not given)	0	0	0	0	0
Cc1sc2nc(CSC(C)C(=O)Nc3cc(S(C)(=O)=O)ccc3Cl)[nH]c(=O)c2c1C (stereo not given)	0	0	0	0	0
CCOc1ccccc1Nc1nnc(C)c(=O)[nH]1	0	0	15	0	0
O=C(CS(=O)(=O)c1ccc(F)cc1)N1CCN(c2ccccc2)CC1	0	513.9	0	0	0
CCOC(=O)/C(=N\Nc1cccc(C(F)(F)F)c1)N1CCOCC1	0	266	0	0	0
